Measured values reported in paper PMC5540273 (PLoS ONE, 2017).

How the values were obtained:
Details in all cases: concentration: 1 μM,replicates: in singlicate; n = 1
CAMK1 = tested on: CAMK1
CAMK2A = tested on: CAMK2A
CAMK2B = tested on: CAMK2B
CAMK2D = tested on: CAMK2D
CAMK2G = tested on: CAMK2G
CAMK4 = tested on: CAMK4
CAMKK1 = tested on: CAMKK1
CAMKK2 = tested on: CAMKK2
CASK = tested on: CASK
CDC2L1 = tested on: T1, CDC2L1
T1 construct: gene CDK11B

CDC2L2 = tested on: CDC2L2
CDC2L5 = tested on: T2, CDC2L5
T2 construct: gene CDK13

CDK11 = tested on: T3, CDK11
T3 construct: gene CDK19

CDK2 = tested on: CDK2
CDK3 = tested on: CDK3
CDK4-cyclinD1 = tested on: CDK4-cyclinD1
CDK4-cyclinD3 = tested on: CDK4-cyclinD3
CDK4 = tested on: CDK4
CDK5 = tested on: CDK5
CDK7 = tested on: CDK7
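Also: KINOMEscan kinase panel screen.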

Compound | %Inh (CAMK1) [%] | %Inh (CAMK2A) [%] | %Inh (CAMK2B) [%] | %Inh (CAMK2D) [%] | %Inh (CAMK2G) [%] | %Inh (CAMK4) [%] | %Inh (CAMKK1) [%] | %Inh (CAMKK2) [%] | %Inh (CASK) [%] | %Inh (CDC2L1) [%] | %Inh (CDC2L2) [%] | %Inh (CDC2L5) [%] | %Inh (CDK11) [%] | %Inh (CDK2) [%] | %Inh (CDK3) [%] | %Inh (CDK4-cyclinD1) [%] | %Inh (CDK4-cyclinD3) [%] | %Inh (CDK4) [%] | %Inh (CDK5) [%] | %Inh (CDK7) [%]
CC(=O)Nc1nc2cnc(Nc3cc(NC(=O)c4cccc(CC(C)(C)C#N)c4)ccc3C)nc2s1 | 4 | 0 | 0 | 7 | 14 | 0 | 21 | 11 | 0 | 16 | 16 | 66 | 79 | 15 | 0 | 1 | 15 | 45 | 14 | 36
O=C(Nc1n[nH]c2cc(-c3ccco3)ccc12)C1CC1 [SB-737447] | 5 | 39 | 34 | 3 | 4 | 0 | 4 | 5 | 17 | 0 | 7 | 19 | 0 | 49 | 7 | 0 | 6 | 5 | 11 | 38
C[C@@H](Oc1cc(-n2cnc3cc(-c4cnn(C)c4)ccc32)sc1C(N)=O)c1ccccc1Cl [GSK580432] | 39 | 0 | 9 | 23 | 25 | 0 | 59 | 90.3 | 23 | 0 | 0 | 0 | 28 | 26 | 20 | 0 | 3 | 18 | 0 | 0
COc1cc2nccc(Nc3ccc(Oc4ccccc4)cc3)c2cc1OC.Cl [GI261656] | 20 | 0 | 0 | 16 | 18 | 0 | 7 | 17 | 0 | 0 | 28 | 0 | 0 | 0 | 0 | 0 | 0 | 44 | 0 | 0
Cn1ccc2ncnc(Oc3ccc(NC(=O)Nc4cnn(C(C)(C)C)c4)c(Cl)c3)c21 | 9 | 0 | 17 | 0 | 2 | 7 | 0 | 0 | 10 | 0 | 0 | 45 | 99.6 | 0 | 0 | 0 | 0 | 0 | 2 | 27
CN(c1cccc(CNc2nc(Nc3ccc4c(c3)CC(=O)N4)ncc2C(F)(F)F)c1)S(C)(=O)=O | 0 | 0 | 0 | 7 | 0 | 0 | 15 | 16 | 7 | 0 | 7 | 0 | 0 | 6 | 22 | 22 | 0 | 0 | 31 | 53
CC(C(=O)NC1CCN(c2ccnc(Nc3ccc(F)cc3)n2)C1)c1ccc(Cl)cc1 (stereo not drawn) [GSK1379713] | 8 | 0 | 0 | 2 | 26 | 0 | 0 | 5 | 0 | 0 | 0 | 0 | 6 | 0 | 23 | 0 | 0 | 0 | 0 | 0
Cl.Nc1n[nH]c2cc(-c3ccccn3)ccc12 [GSK2189892] | 23 | 0 | 0 | 2 | 24 | 0 | 0 | 9 | 0 | 1 | 23 | 0 | 2 | 0 | 0 | 0 | 0 | 0 | 0 | 0
NC(=O)Nc1sc(-c2ccc(F)cc2)cc1C(N)=O [GW789449] | 12 | 0 | 0 | 2 | 0 | 0 | 12 | 7 | 15 | 0 | 0 | 14 | 0 | 0 | 17 | 30 | 0 | 0 | 0 | 19
Cc1n[nH]c2cc(Nc3ccnc(Nc4cccc(CN5CCOCC5)c4)n3)ccc12 [GW682569] | 43 | 0 | 0 | 5 | 0 | 0 | 21 | 13 | 0 | 7 | 24 | 0 | 19 | 0 | 5 | 0 | 0 | 31 | 0 | 0
COC(=O)Nc1nc2cc(Oc3ccc(NC(=O)Nc4cc(C(F)(F)F)ccc4Cl)cc3)ccc2[nH]1.Cl [GW697465] | 5 | 0 | 0 | 0 | 7 | 0 | 2 | 0 | 0 | 0 | 12 | 6 | 66 | 37 | 10 | 20 | 0 | 50 | 0 | 89
O=c1[nH]cc(-c2ccc(O)cc2)c2sc(-c3ccncc3)cc12 [GSK1033723] | 6 | 0 | 0 | 4 | 29 | 0 | 15 | 15 | 15 | 0 | 12 | 0 | 0 | 0 | 1 | 0 | 0 | 31 | 0 | 0
CN(c1ccc2c(c1)nc(NCc1ccc(F)cc1)n2C)c1ccnc(Nc2ccc(CS(C)(=O)=O)cc2)n1.Cl [GW813244] | 0 | 0 | 0 | 0 | 1 | 0 | 0 | 6 | 15 | 94.5 | 92.6 | 0 | 26 | 5 | 6 | 0 | 10 | 22 | 0 | 31
Cn1ccc2ncnc(Oc3ccc(NC(=O)Nc4cncc(C(F)(F)F)c4)c(Cl)c3)c21 | 0 | 0 | 0 | 0 | 0 | 0 | 0 | 14 | 0 | 0 | 0 | 51 | 97.7 | 0 | 0 | 0 | 0 | 0 | 0 | 0
C[C@@H](Oc1cc(-n2cnc3cc(-c4ccncc4)ccc32)sc1C(N)=O)c1ccccc1Cl [GSK479719] | 4 | 0 | 0 | 0 | 0 | 0 | 18 | 54 | 29 | 0 | 0 | 0 | 0 | 42 | 29 | 0 | 21 | 0 | 0 | 1
O=C(Nc1ccccc1)c1cccc(Oc2ccc3nccn3n2)c1 | 0 | 0 | 12 | 14 | 0 | 0 | 6 | 0 | 8 | 96 | 28 | 0 | 0 | 0 | 15 | 11 | 6 | 22 | 0 | 12
Cc1ccn2nc(-c3ccc(F)cc3)c(-c3ccncc3)c2c1.Cl [GW457859] | 16 | 0 | 0 | 0 | 15 | 0 | 0 | 9 | 6 | 0 | 24 | 0 | 1 | 0 | 2 | 18 | 0 | 50 | 0 | 47
COc1ccc(Nc2nccc(N3CCC(NC(=O)c4cccc(C#N)c4)C3)n2)cc1 (stereo not drawn) [GSK1379730] | 0 | 0 | 0 | 0 | 6 | 0 | 8 | 10 | 0 | 0 | 0 | 0 | 4 | 0 | 26 | 34 | 0 | 36 | 7 | 0
Cn1ccc2ncnc(Oc3ccc(NC(=O)Nc4cccc(C(F)(F)F)c4)c(Cl)c3)c21 | 4 | 0 | 0 | 7 | 0 | 6 | 0 | 0 | 0 | 0 | 5 | 0 | 99.8 | 0 | 5 | 8 | 0 | 0 | 0 | 2
O=C(Nc1ccc(Oc2ccc3nc(NC(=O)C4CC4)cn3n2)c(F)c1)c1cccn(-c2ccccc2)c1=O | 5 | 1 | 0 | 3 | 2 | 21 | 11 | 1 | 3 | 13 | 6 | 0 | 28 | 0 | 39 | 0 | 0 | 0 | 0 | 0
COc1cc(Nc2nccc(N3CCC(NC(=O)c4cccc(C#N)c4)C3)n2)cc(OC)c1OC (stereo not drawn) [GSK1379751] | 3 | 0 | 0 | 0 | 17 | 0 | 0 | 3 | 3 | 0 | 36 | 0 | 12 | 0 | 0 | 5 | 0 | 27 | 0 | 0
